From PubChem BioAssay (Tox21) come the findings set out here.

Results filed as inconclusive are left out. Calls of active or inactive are those of the source. Unless noted, calls come from the whole dose curve; as a rule, active = well fitted curve in the direction sought with a large enough effect in the repeat runs; inconclusive = weak or mixed curves; inactive = no such curve, though single readings can be large; an effect the other way counts as inactive or inconclusive.

The nature of experiment [1]: qHTS assay to identify aromatase inhibitors - cell viability counter screen (AID 743084).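 Note: cells stimulated with testosterone during compound exposure; nearly all actives have a fitted effect of over 55% in size.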
The nature of experiment [2]: qHTS assay to identify small molecule that activate the aryl hydrocarbon receptor (AhR) signaling pathway - cell viability counter screen (AID 743086).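 Note: HepG2 liver cells carrying the AhR DRE luciferase reporter; series mostly up to about 70 µM; nearly all actives have a fitted effect of over 45% in size.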 In a few lines:
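HepG2-AhR-luc (HG2L7.5c1) cells, 4000/well, treated 24 h at 37 C with compound; viability measured as CellTiter-Fluor fluorescence after 30 min in the same wells as the luciferase read.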
A general note: Quantitative high-throughput screening tests each substance at several concentrations.

For experiment [3], the target named is Peroxisome proliferator-activated receptor gamma (Homo sapiens) (UniProt P37231). Nature of the experiment: qHTS assay to identify small molecule agonists of the peroxisome proliferator-activated receptor gamma (PPARg) signaling pathway (AID 743094; active = well fitted activation curve with a large enough effect in the signal ratio in the repeat runs, not every such curve was filed as active; the % refers to the signal ratio). In a few lines: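 Cell-based bla reporter, HEK293H background, PPARg-driven UAS. Pre-incubation 5 h, 37C, 5% CO2. Compound 17 h, 37C. Substrate 1 h RT; fluorescence.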
Chain of Peroxisome proliferator-activated receptor gamma (Homo sapiens) (P37231 whole entry, looked up): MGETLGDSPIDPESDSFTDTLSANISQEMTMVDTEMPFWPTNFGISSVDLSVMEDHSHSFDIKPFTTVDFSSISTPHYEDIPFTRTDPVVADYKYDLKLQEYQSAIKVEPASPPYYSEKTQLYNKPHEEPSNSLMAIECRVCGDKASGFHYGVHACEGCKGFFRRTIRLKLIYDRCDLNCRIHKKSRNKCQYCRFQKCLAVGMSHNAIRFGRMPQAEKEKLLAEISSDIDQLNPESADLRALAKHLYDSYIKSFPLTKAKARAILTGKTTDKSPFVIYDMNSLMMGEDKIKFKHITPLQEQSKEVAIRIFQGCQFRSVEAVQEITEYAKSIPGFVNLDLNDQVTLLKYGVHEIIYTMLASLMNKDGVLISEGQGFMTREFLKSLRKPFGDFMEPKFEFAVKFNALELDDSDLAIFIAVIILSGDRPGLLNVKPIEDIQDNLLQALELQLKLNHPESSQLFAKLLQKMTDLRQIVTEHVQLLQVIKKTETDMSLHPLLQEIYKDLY

For experiment [4] the target is unchanged. Nature of the experiment: qHTS assay to identify small molecule antagonists of the peroxisome proliferator-activated receptor gamma (PPARg) signaling pathway (AID 743191; calls by dose curve; note: series mostly up to about 63 µM; nearly all actives have a fitted effect of over 30% in size). In a few lines: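 GeneBLAzer PPARg UAS-bla HEK293H cells, 5 h post-plating, exposed to compounds 17 h at 37C. LiveBLAzer B/G FRET substrate added for 1 h at room temperature; beta-lactamase reporter read by fluorescence intensity.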

Experiment [5] is described as follows: qHTS assay to identify small molecule antagonists of the peroxisome proliferator-activated receptor gamma (PPARg) signaling pathway - cell viability counter screen (AID 743194). Note: nearly all actives have a fitted effect of over 55% in size. The procedure, abridged:
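Cytotoxicity counter screen in PPARg-bla HEK293H cells, same wells as reporter assay. Compounds plus 50 nM rosiglitazone (final) for 17 h at 37 C, then viability read by CellTiter-Glo luminescence.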

The nature of experiment [6]: qHTS assay for small molecule agonists of the antioxidant response element (ARE) signaling pathway (AID 743202; active = well fitted activation curve with a large enough effect in the signal ratio in the repeat runs, not every such curve was filed as active; the % refers to the signal ratio; note: potency is the fitted concentration of half-maximal effect). The procedure, abridged: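 HepG2 ARE-bla cells; 16 h treatment at 37 C; FRET-based beta-lactamase fluorescence read after 2 h substrate incubation at room temperature.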
Experiment [7] is described as follows: qHTS assay for small molecule agonists of the antioxidant response element (ARE) signaling pathway - cell viability counter screen (AID 743203; calls by dose curve; note: nearly all actives have a fitted effect of over 55% in size). The procedure, abridged:
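Measured in the same wells as the beta-lactamase ARE reporter, this read-out is CellTiter-Glo luminescence from HepG2 ARE-bla cells given compounds for 16 hrs.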

Experiment [8] can be described thus: qHTS assay for small molecule activators of the heat shock response signaling pathway - cell viability counter screen (AID 743209). Note: nearly all actives have a fitted effect of over 50% in size. The procedure, abridged: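 Same-well multiplex: after 2.5 h room-temperature incubation with LiveBLAzer B/G substrate and fluorescence reading, CellTiter-Glo reagent was added to HSE-bla HeLa cells that had received compound for 5 h at 37 C; luminescence read after 30 min.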

Experiment [9] in a line: qHTS assay to identify small molecule agonists of the peroxisome proliferator-activated receptor delta (PPARd) signaling pathway - cell viability counter screen (AID 743211). Note: nearly all actives have a fitted effect of over 55% in size. The procedure, abridged:
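qHTS cell viability: PPARd-bla HEK293H; 17 h cpd, 37C; CellTiter-Glo, luminescence at 30 min RT.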

Experiment [10] in a line: qHTS assay to identify small molecule antagonists of the peroxisome proliferator-activated receptor delta (PPARd) signaling pathway - cell viability counter screen (AID 743213). Note: nearly all actives have a fitted effect of over 50% in size. The procedure, abridged:
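Viability counter-screen, qHTS format: PPARd-bla HEK293H, L165041 300 nM final, 17 h compound exposure at 37 C, CellTiter-Glo luminescence after 30 min RT.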

Experiment [11] deals with Bile acid receptor (Homo sapiens) (UniProt Q96RI1). Description: qHTS assay to identify small molecule antagonists of the farnesoid-X-receptor (FXR) signaling pathway (AID 743217; active = well fitted inhibition curve with a large enough effect in the signal ratio in the repeat runs, not every such curve was filed as active; the % refers to the signal ratio). The procedure, abridged:
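FRET fluorescence after 2 h room-temperature LiveBLAzer loading gives the readout. Prior step: FXR-bla HEK 293T cells, seeded and incubated 5 h, received test compounds plus 50 uM final CDCA for 16 h at 37 °C.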

Experiment [12] can be described thus: qHTS assay to identify small molecule agonists of the farnesoid-X-receptor (FXR) signaling pathway - cell viability counter screen (AID 743218). Note: nearly all actives have a fitted effect of over 45% in size. In a few lines:
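Readout: CellTiter-Glo luminescence, 30 min RT, multiplexed after the FXR-bla FRET reading. HEK 293T FXR-UAS-bla cells received compound 5 h post-plating and were incubated 16 h at 37 C.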

The target in experiment [13] is Bile acid receptor (Homo sapiens) (UniProt Q96RI1). Nature of the experiment: qHTS assay to identify small molecule agonists of the farnesoid-X-receptor (FXR) signaling pathway (AID 743220; active = well fitted activation curve with a large enough effect in the signal ratio in the repeat runs, not every such curve was filed as active; the % refers to the signal ratio). In a few lines:
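FXR-UAS-bla HEK 293T cells carrying a UAS-driven beta-lactamase reporter were plated for 5 h at 37C/5% CO2, then exposed to DMSO-dissolved Tox21 10K compounds for 16 h at 37C. A LiveBLAzer B/G FRET substrate was loaded for 2 h at room temperature before fluorescence reading.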

Experiment [14] can be described thus: qHTS assay to identify small molecule antagonists of the farnesoid-X-receptor (FXR) signaling pathway - cell viability counter screen (AID 743221; active = well fitted cell-killing curve with a large enough effect in the repeat runs, not every such curve was filed as active; note: nearly all actives have a fitted effect of over 50% in size). In a few lines: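 After a 5 h settling period, FXR-bla HEK 293T cells receive compound and chenodeoxycholic acid (50 uM final) and incubate 16 h at 37 C; CellTiter-Glo luminescence, read after 30 min at room temperature, reports cell viability.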

Experiment [15] deals with Vitamin D3 receptor (Homo sapiens) (UniProt P11473). Nature of the experiment: qHTS assay to identify small molecule agonists of the vitamin D receptor (VDR) signaling pathway (AID 743222; calls by dose curve). In a few lines:
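Following 4 h attachment at 37C, VDR-bla cells (2,000 per well) received DMSO-dissolved compounds or controls. After 16 h incubation, LiveBLAzer B/G FRET substrate was added and fluorescence read 2 h later at room temperature.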

Experiment [16] has the same target. Nature of the experiment: qHTS assay to identify small molecule antagonists of the vitamin D receptor (VDR) signaling pathway (AID 743223; active = well fitted inhibition curve with a large enough effect in the signal ratio in the repeat runs, not every such curve was filed as active; the % refers to the signal ratio). The procedure, abridged:
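Reporter line VDR-bla; stimulus 1alpha,25-(OH)2 vitamin D3, 3 nM final; compound co-addition, 16 h 37C/5% CO2; LiveBLAzer B/G substrate 2 h RT; fluorescence intensity.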

Experiment [17] is described as follows: qHTS assay for small molecule activators of the heat shock response signaling pathway (AID 743210; active = well fitted activation curve with a large enough effect in the signal ratio in the repeat runs, with a control signal flat, not every such curve was filed as active; the % refers to the signal ratio;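 note: HeLa cells with beta-lactamase reporter driven by heat shock elements; series mostly up to about 63 µM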). In a few lines: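 Following overnight attachment, HSE-bla HeLa cells received test compounds for 5 h at 37 C; beta-lactamase activity was then detected via FRET substrate fluorescence.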
Experiment [18] deals with Peroxisome proliferator-activated receptor delta (Homo sapiens) (UniProt Q03181). Nature of the experiment: qHTS assay to identify small molecule antagonists of the peroxisome proliferator-activated receptor delta (PPARd) signaling pathway (AID 743215; active = well fitted inhibition curve with a large enough effect in the signal ratio in the repeat runs, not every such curve was filed as active; the % refers to the signal ratio;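 note: cells stimulated with agonist L165041 at 300 nM final during compound exposure; series mostly up to about 62 µM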). In a few lines: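 Fluorescence from cleaved LiveBLAzer B/G FRET substrate (2 h, room temperature) reports PPARd-driven beta-lactamase in HEK293H UAS-bla cells. Cells had been treated 17 h at 37 C with compound plus 300 nM final L165041.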
Chain of Peroxisome proliferator-activated receptor delta (Homo sapiens) (Q03181 whole entry, looked up): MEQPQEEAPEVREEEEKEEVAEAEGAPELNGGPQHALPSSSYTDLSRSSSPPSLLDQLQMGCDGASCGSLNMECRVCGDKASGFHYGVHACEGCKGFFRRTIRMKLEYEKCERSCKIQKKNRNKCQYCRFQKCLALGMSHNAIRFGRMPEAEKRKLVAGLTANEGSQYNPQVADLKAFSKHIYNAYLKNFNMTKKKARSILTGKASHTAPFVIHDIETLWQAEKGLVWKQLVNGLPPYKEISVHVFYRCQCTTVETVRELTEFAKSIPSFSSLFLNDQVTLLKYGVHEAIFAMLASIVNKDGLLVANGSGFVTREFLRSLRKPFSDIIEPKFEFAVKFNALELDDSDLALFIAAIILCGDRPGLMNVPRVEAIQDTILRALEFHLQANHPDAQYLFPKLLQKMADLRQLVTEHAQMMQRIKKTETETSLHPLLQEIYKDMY

Experiment [19] has as its target Aryl hydrocarbon receptor (Homo sapiens) (UniProt P35869). Description: qHTS assay to identify small molecule that activate the aryl hydrocarbon receptor (AhR) signaling pathway (AID 743085).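 For activation: HG2L7.5c1 human HepG2 liver cells with stably integrated DRE-driven firefly reporter; series mostly up to about 70 µM.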 Note: nearly all actives have a fitted effect of over 15% in size. Note: potency is the fitted concentration of half-maximal effect. The procedure, abridged: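 AhR agonist activity is inferred from enhanced light output of a DRE-controlled firefly luciferase reporter in HepG2 cells, measured with ONE-Glo following 24 h treatment at 37C.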

Experiment [20] has as its target Peroxisome proliferator-activated receptor delta (Homo sapiens) (UniProt Q03181). Nature of the experiment: qHTS assay to identify small molecule agonists of the peroxisome proliferator-activated receptor delta (PPARd) signaling pathway (AID 743212; calls by dose curve). In a few lines:
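Tox21 library screened in GeneBLAzer PPARd UAS-bla HEK293H cells. After compound treatment at 37 C, a FRET-based beta-lactamase substrate was applied for 2 h and fluorescence recorded.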

Chain of Bile acid receptor (Homo sapiens) (Q96RI1 whole entry, looked up): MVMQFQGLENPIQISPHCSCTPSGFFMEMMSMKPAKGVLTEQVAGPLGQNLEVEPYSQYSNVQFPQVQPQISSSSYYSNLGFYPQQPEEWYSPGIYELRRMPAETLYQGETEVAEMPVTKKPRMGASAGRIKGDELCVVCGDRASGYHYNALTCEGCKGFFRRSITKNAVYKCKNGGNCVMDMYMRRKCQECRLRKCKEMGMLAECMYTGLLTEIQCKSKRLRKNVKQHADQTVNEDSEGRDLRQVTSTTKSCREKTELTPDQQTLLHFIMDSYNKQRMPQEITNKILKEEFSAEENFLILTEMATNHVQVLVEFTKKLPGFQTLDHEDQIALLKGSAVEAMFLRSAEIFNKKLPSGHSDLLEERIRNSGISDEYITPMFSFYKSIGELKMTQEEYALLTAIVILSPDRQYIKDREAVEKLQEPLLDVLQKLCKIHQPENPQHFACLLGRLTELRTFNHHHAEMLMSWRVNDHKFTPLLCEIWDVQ
Chain of Vitamin D3 receptor (Homo sapiens) (P11473 whole entry, looked up): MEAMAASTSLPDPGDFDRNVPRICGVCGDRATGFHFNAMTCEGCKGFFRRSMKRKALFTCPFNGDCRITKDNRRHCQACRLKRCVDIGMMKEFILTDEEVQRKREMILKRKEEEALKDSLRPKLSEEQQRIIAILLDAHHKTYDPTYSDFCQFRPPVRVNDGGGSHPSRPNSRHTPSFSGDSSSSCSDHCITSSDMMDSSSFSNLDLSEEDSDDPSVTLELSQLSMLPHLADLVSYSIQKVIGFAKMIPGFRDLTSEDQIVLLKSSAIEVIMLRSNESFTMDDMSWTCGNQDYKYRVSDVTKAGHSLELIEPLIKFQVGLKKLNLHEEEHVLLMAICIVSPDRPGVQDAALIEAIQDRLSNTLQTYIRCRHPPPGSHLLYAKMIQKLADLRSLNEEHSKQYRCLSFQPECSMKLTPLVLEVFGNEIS
Chain of Aryl hydrocarbon receptor (Homo sapiens) (P35869 whole entry, looked up): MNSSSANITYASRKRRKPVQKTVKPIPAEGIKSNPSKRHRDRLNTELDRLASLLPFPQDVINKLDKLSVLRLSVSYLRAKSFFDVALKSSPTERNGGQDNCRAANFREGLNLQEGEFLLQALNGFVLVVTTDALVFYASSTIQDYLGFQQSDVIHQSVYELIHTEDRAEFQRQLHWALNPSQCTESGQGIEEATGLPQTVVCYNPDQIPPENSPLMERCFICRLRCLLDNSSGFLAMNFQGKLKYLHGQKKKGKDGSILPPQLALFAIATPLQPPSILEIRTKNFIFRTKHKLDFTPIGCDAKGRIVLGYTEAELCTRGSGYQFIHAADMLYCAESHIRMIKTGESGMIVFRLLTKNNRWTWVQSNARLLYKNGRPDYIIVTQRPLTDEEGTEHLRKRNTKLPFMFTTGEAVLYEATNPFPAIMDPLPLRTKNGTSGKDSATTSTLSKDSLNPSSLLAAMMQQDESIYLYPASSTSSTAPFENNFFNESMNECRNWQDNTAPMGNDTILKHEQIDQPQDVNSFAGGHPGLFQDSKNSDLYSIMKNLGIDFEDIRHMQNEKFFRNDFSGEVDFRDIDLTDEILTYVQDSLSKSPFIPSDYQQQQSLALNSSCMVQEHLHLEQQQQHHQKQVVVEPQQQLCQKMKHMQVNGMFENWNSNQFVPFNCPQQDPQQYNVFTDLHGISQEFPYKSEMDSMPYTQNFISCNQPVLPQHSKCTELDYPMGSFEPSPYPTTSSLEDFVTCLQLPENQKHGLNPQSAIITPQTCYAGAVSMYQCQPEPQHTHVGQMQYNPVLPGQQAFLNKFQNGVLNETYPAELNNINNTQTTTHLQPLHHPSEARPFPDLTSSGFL

With `Nc1c2c(nc3c1CCC3)CCCC2`, the Potency entry in experiment [1], in [2], in experiment [3], in [4] and in experiment [6] was “inactive” in each case. In addition, the compound was classed as inactive in experiment [5], in experiment [7], in [8], in experiment [9], in experiment [10] and in experiment [11]. Also, the result in experiment [12], in experiment [13], in experiment [14], in experiment [15] and in experiment [16] was inactive.
Turning to `CCOC(=O)COc1cc(-n2ncc(C(F)(F)F)c(C)c2=O)c(F)cc1Cl`, the Potency result in [1], in experiment [2], in [3], in [4] and in [6] was “inactive” in each case. Also, the outcome in experiment [5], in [7], in experiment [17], in [9], in experiment [10] and in experiment [18] was inactive. Moreover, the call in experiment [12], in experiment [14] and in experiment [15] was inactive.
Turning to `CC(=O)N1C[C@H](O)C[C@H]1C(=O)O`, the Potency result in [1], in experiment [19] and in [6] was “inactive” in each case. The call in experiment [5], in [7], in experiment [8], in [17], in experiment [9] and in [20] was inactive. The compound was called inactive in [10], in [18], in experiment [11], in [12], in experiment [13] and in [14]. For the same compound, the compound was called inactive in experiment [15] and in experiment [16].
Consider `COc1ccnc(CS(=O)c2nc3cc(OC(F)F)ccc3[nH]2)c1OC` (stereo not drawn), for which the Potency entry in experiment [1] and in experiment [3] was “inactive” throughout. The results for the Potency in experiment [19] and in [6] were 3.35 µM (active) and 27.5 µM (active), respectively. Further, the outcome in experiment [5], in experiment [7], in experiment [8], in experiment [17], in [20] and in [10] was inactive. In addition, the call in experiment [18], in experiment [12] and in experiment [14] was inactive.
On to `C[N+]12CCC(CC1)C(OC(=O)C(O)(c1ccccc1)c1ccccc1)C2` (stereo not drawn), for which the Potency result in experiment [1], in [2], in experiment [3] and in [4] was “inactive” each time. Besides, the compound was called inactive in [5], in [7], in experiment [8], in experiment [12], in experiment [14] and in experiment [15]. Moreover, in experiment [16], the compound was called inactive.
Turning to `CC(C)(C)OC(=O)c1cccc(N)c1`, the Potency entry in experiment [1], in experiment [2], in experiment [3], in [4] and in experiment [6] was “inactive” throughout. Also, the compound was classed as inactive in experiment [5], in experiment [7], in experiment [17], in [9], in experiment [20] and in [18]. The call in [12], in [14], in experiment [15] and in experiment [16] was inactive.
`CC12CCC(C(=O)C1=O)C2(C)C` (stereo not drawn): the Potency entry in [1], in experiment [2], in experiment [3] and in experiment [6] was “inactive” throughout. Further, the result in [5], in [7], in [8], in experiment [17], in [9] and in experiment [20] was inactive. The result in [10], in experiment [18], in [11], in experiment [12], in [13] and in [14] was inactive. In addition, the compound was called inactive in [15] and in experiment [16].
For `C[C@@H]1CCC[C@H](C)N1`, the Potency result in [1], in [2], in experiment [3], in experiment [4] and in experiment [6] was “inactive” each time. Besides, the compound was classed as inactive in experiment [5], in experiment [7], in experiment [8], in experiment [17], in [10] and in experiment [12]. The compound was called inactive in [14], in experiment [15] and in experiment [16].
